BAZ2B inh = qHTS Assay for Inhibitors of BAZ2B; Bromodomain adjacent to zinc finger domain protein 2B (Homo sapiens), Q9UIF8; AlphaScreen BAZ2B-H3K14Ac peptide displacement; Potency, µM (top dose mostly 114 µM), inactives show top-dose activity change, negative = inhibition, actives largely listed as inhibitors; actives 4.4% (n = 360,000); also: % is scaled to controls: 0 for no effect and ±100 for the full control effect; nearly all actives have a fitted effect of over 60% in size
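Inhibition is scored as reduced AlphaScreen emission. The BAZ2B/b-H3(5-23)K14Ac complex (50 nM each) in PBS pH 7.4, 0.01% Tween-20 meets compound (up to 110 uM) for 30 min at RT before bead addition.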
JMJD2A Tudor = qHTS Assay for Inhibitors of JMJD2A-Tudor Domain; Lysine-specific demethylase 4A (Homo sapiens), O75164; AlphaScreen JMJD2A-Tudor / H3K4me3 peptide binding; AID 504339, 2011; Potency, µM (top dose mostly 114 µM), inactives show at the highest dose activity change, negative = inhibition, hits mostly inhibitors; actives 4.4% (n = 390,000); also: % is scaled to controls: 0 for no effect and ±100 for the full control effect; nearly all actives have a fitted effect of over 50% in size
PLK1 PBD block = qHTS for Inhibitors of PLK1-PDB (polo-like kinase 1 - polo-box domain): Primary Screen. actives 2.8% (n = 360,000). Serine/threonine-protein kinase PLK1 (Homo sapiens), P53350. Potency, µM, for the others: max response, negative = inhibition, most hits filed as inhibitors. Plk1 PBD binding of FITC phosphopeptide, fluorescence polarization; also: series mostly up to about 57 µM; % is scaled to controls: 0 for no effect and ±100 for the full control effect; nearly all actives have a fitted effect of over 65% in size
G9a block = qHTS Assay for Inhibitors of Histone Lysine Methyltransferase G9a; Histone-lysine N-methyltransferase EHMT2 (Homo sapiens), Q96KQ7; G9a H3K9 monomethylation, AlphaScreen, 2 h; Potency, µM (highest dose often 102 µM), without a hit: top-dose activity, negative = inhibition, hits mostly inhibitors; actives 8.8% (n = 350,000); AID 504332, 2011; also: % is scaled to controls: 0 for no effect and ±100 for the full control effect; nearly all actives have a fitted effect of over 75% in size
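AlphaScreen read-out: biotin-H3K9 peptide (500 nM) methylation by 20 nM enzyme with 20 uM SAM, 2 h at room temperature after 15 min compound preincubation; anti-monomethyl H3K9 antibody plus donor/acceptor beads, 10 min dark.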
12-LOX inh = Primary qHTS assay for inhibitors of human arachidonate 12S-lipoxygenase (ALOX12): Round 2 | Potency, µM (series often up to 108 µM), for inactives: top-dose activity change, negative = inhibition, hits mostly inhibitors | Polyunsaturated fatty acid lipoxygenase ALOX12 (Homo sapiens), P18054 | AID 1671190, 2021 | actives 1.1% (n = 580,000) | purified 12hLO, xylenol orange hydroperoxide absorbance; also: % is scaled to controls: 0 for no effect and ±100 for the full control effect
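Purified human 12hLO at 150 nM in 25 mM Hepes, 0.01% Triton X-100, pH 7.0, preincubated 15 min at room temperature with compound. Reaction started with 40 uM arachidonic acid, 30 min at room temperature. Hydroperoxide measured by Fe-xylenol orange, 573/405 nm absorbance ratio.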
HP1b chromo inh = HTS for Inhibitors of HP1-beta Chromodomain Interactions with Methylated Histone Tails; actives 0.56% (n = 390,000); AID 540317, 2011; Chromobox protein homolog 1 (Homo sapiens), P83916; AlphaScreen HP1-beta / biotin-H3K9me3 peptide binding; Potency, µM (highest dose often 114 µM), without a hit: top-dose activity change, negative = inhibition, hits mostly inhibitors; also: nearly all actives have a fitted effect of over 70% in size
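Compound inhibition of the preformed complex between 50 nM HP1-beta and 50 nM biotinylated H3K9me3 peptide was read by AlphaScreen. Buffer was PBS pH 7.4 with 0.01% Tween-20. Incubations ran 30 min at room temperature, with 10 ug/mL donor/acceptor beads.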
Active calls of the source: *; ? = inconclusive; · = no result shown; [ ] = dose if it differs, or a comment. Only some compounds are listed: those with a hit (about 9% of all), similar ones and a draw of the others. Calls follow the shape of the dose curve; as a rule, active = well fitted curve in the direction sought with a large enough effect; inconclusive = small, poorly fitted or top-dose-only effect, or another doubt; inactive = no such curve, though single readings can be large; an effect the other way counts as inactive or inconclusive. Potency is read from the fitted curve at half-maximal effect.

SMILES	BAZ2B inh	JMJD2A Tudor	PLK1 PBD block	G9a block	12-LOX inh	HP1b chromo inh
Cc1csc(NC(=O)c2ccc[nH]c2=O)n1	-5%	-7%	-6%	?	?	16%
Cc1ccc(NC(=S)c2ccccc2)cc1	-31%	-1%	-5%	-18%[59 µM]	-20%	8%
O=C(N[C@@H](Cc1ccccc1)C(=O)OCc1ccccc1)c1nc[nH]c1C(=O)N1CCNCC1	·	50µM*	2%	·	-3%	3%
O=C(C1=C(O)C(=O)N(CC2CCCO2)C1c1ccc(Cl)cc1)c1ccco1 (stereo not drawn)	-3%	-29%	1%	1%[59 µM]	?	10%
Cc1ccc(CSCC(=O)Nc2ccccc2)cc1	9%	11%	-2%	-4%	·	33%
COc1cc(/C=C2\N=C(C)OC2=O)cc(OC)c1OC	-4%	-9%	-11%	32µM*	?	8%
CCOC(=O)c1oc2ccc(CNC(C)(C)C)c(Cl)c2c1C	50µM*	10µM*	-17%	8.9µM*	?	-33%
Cc1nnc(SCC(=O)Nc2ccc(Cl)cn2)n1Cc1ccccc1	19%	-9%[57.1 µM]	-14%	0%	?	71%
CN1c2cc(C(=O)N3CCOCC3)ccc2OCC1CC(=O)NC(C)(C)C (stereo not drawn)	·	·	·	·	4%	·
Cc1cc(C)n2nc(CCc3ccccc3)nc2n1	12%	-12%	-10%	14%	-7%	5%
CCn1c2ccccc2c2cc(CN3CCN(C(=O)c4ccco4)CC3)ccc21	?	35µM*	-3%	?	0.56µM*	?
O=C(CN1CCN(Cc2cccc(Cl)c2)C1=O)NCc1ccccn1	-3%	-31%	-8%	-3%	8%	15%
Cc1ccc(CC(=O)NCc2ccc(F)cc2)cc1	-16%	-1%	-5%	?	-15%	17%
COc1ccc(C2C(C(C)=O)=C(O)C(=O)N2c2ccccc2)c(OC)c1 (stereo not drawn)	·	·	·	·	-7%	·
COc1ccc(CNC(=O)C2C3C=CC4(CN(Cc5cccnc5)C(=O)C24)O3)cc1 (stereo not drawn)	0%	-14%	-11%	1%	7%	68%
c1cc2nc(C3CCCCC3)[nH]c2cn1	·	·	·	·	34%[176 µM]	·
CCOc1ccc(C2c3c(oc4ccccc4c3=O)C(=O)N2CCCN2CCOCC2)cc1 (stereo not drawn)	-27%	-4%	-19%	?	5%	31%
Cc1cc(=O)oc2cc(NC(=O)C3CCCC3)ccc12	-9%	-1%	6%	1%	-10%	37%
COc1ccc(NC(C)=O)cc1NC(=O)CSc1nc2ncccc2[nH]1	-23%	?	3µM*	5%	14%	-6%
COCc1nnc(NC(=O)c2ccc(Cl)cc2[N+](=O)[O-])s1	5%	-9%	?	16µM*	-23%	-8%
CC(C(=O)Nc1ccc2c(c1)OCCO2)c1ccc([N+](=O)[O-])cc1 (stereo not drawn)	-4%	-31%	30µM*	-5%[59 µM]	-5%	10%
NCCCOc1cccc2ccccc12	·	·	·	·	-3%	·
O=C1c2ccccc2C(=O)C12OC(c1ccccc1)C1(C(=O)c3ccccc3C1=O)C2c1cccc([N+](=O)[O-])c1 (stereo not drawn)	4%	·	·	-21%[59 µM]	-2%	·
COc1ccc(C(=O)N2CCC[C@@]3(CCN(Cc4ccccc4)C3)C2)cc1	·	·	·	12%[12.7 µM]	2%[57.4 µM]	·
O=C1Nc2ccccc2CC12CCCN(CC1CC1)C2 (stereo not drawn)	·	·	·	·	3%[12.5 µM]	·
SMILES	BAZ2B inh	JMJD2A Tudor	PLK1 PBD block	G9a block	12-LOX inh	HP1b chromo inh
COc1ccc2[nH]c3c(c2c1)CCN1C(=O)C(CC(=O)NCc2ccc(OC)c(OC)c2)C[C@H](C(=O)N2CCOCC2)[C@@]31C (stereo partly drawn)	·	-30%	27µM*	·	-1%	31%
CC(=O)Nc1ccc(NC(=O)C(C)OC(=O)CCCOc2ccc(Cl)c(C)c2)cc1 (stereo not drawn)	-14%	-6%	4%	18%	?	28%
CCC(C)NCCOCCOc1ccccc1-c1ccccc1 (stereo not drawn)	50µM*	3.5µM*	-2%	13µM*	?	?
CS(=O)(=O)c1ccccc1-c1nnc(NC(=O)CCS(=O)(=O)c2ccc(Cl)cc2)o1	?	?	-12%	6%	31%	45%
Cc1cccc(C)c1Nc1c(-c2ccccn2)nc2ccccn12	25µM*	45µM*	4%	40µM*	?	?
O=C(NCCc1noc(-c2ccncc2)n1)c1ccccc1F	·	·	·	·	28µM*	·
COc1ccccc1N1CCN(CCCCNS(=O)(=O)c2cccc3c(N(C)C)cccc23)CC1	·	·	·	27µM*	·	·
O=C(NNS(=O)(=O)c1ccc(Br)cc1)c1cccs1	0%	-2%	?	-5%[0.501 µM]	?	-17%
CCN(CC)c1ccc(NC(=S)NCC2CCCO2)cc1 (stereo not drawn)	45µM*	?	-8%	?	?	?
CCN(CC(=O)Nc1ccc(NC(C)=O)cc1)C(=O)c1cccc(-n2cccc2)c1	50µM*	-32%	-4%	50µM*	·	?
O=C(c1ccc(S(=O)(=O)N2CCC(c3nc4ccccc4s3)CC2)cc1)N1CCCCC1	·	-18%	-3%	·	-27%	22%
N=C1/C(=C\c2coc3ccccc3c2=O)C(=O)N=C2SC=CN12	?	-5%	-13%	-13%[59 µM]	20µM*	30%
CN(C)CCCNC(=O)C[C@H]1C[C@H](C(=O)N2CCCCC2)[C@@]2(C)c3[nH]c4ccc(Cl)cc4c3CCN2C1=O	·	-9%	-1%	·	-19%	27%
CC[C@]12c3[nH]c4ccccc4c3CCN1C(=O)C(CC(=O)NCc1ccco1)C[C@@H]2C(=O)N1CCN(C(=O)C2CC2)CC1 (stereo partly drawn)	·	-7%	-16%	·	-59%	15%
COC(=O)c1ccc(C)c(N(CCO)CCO)c1	-4%	0%	0%	25µM*	-19%	42%
S=c1[nH]cnc2sc(-c3ccccc3)cc12	-4%	-21%	?	35µM*	0%	16%
O=C(O)c1ccccc1CSc1ncccc1C(=O)O	-26%	20µM*	-8%	20µM*	-19%	3%
COC(=O)C1CCN(C(=O)CCCOc2ccccc2)CC1	0%	-26%[57.1 µM]	?	0%[59 µM]	22%	-6%
O=C(O)CSCCc1ccccn1	-34%	-30%[11.4 µM]	30µM*	?	?	17%
O=C(CSc1ccc2c(c1)OCCO2)NCc1ccccc1	-13%	-9%	-8%	-5%	-2%	27%

Screening data deposited in PubChem by National Center for Advancing Translational Sciences (NCATS).
